Some test systems named below: SR leukemia; RPMI-8226 leukemia; OVCAR-8 ovarian; OVCAR-5 ovarian; OVCAR-4 ovarian; SK-OV-3 ovarian; IGROV1 ovarian; OVCAR-3 ovarian; HS 578T breast; NCI/ADR-RES ovarian.
Holding throughout (assay): NCI-60 one-dose screen, 48 h (100 = growth as untreated, 0 = no growth, -100 = all killed)
What all share (settings): 10 µM unless noted

For 14 compounds, growth results are on record in PubChem BioAssay (NCI).

The structures appear in SMILES notation. About 83,000 compounds went through this panel and 20% of them were active in at least one assay; those are over-represented in the sample as a whole.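 A percent growth of 40 corresponds to 60% growth inhibition; 0 means no net growth; -100 means all cells died. Active threshold: below 10.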 A number with no mark means an inactive call. Active and inactive are the calls of the source.

`COc1cc(NC(N)=NCCC(C)(C)Oc2ccc(C(F)(F)F)cc2)ncc1C#N`: the growth in the assay with SR leukemia is -54.9% (active); with RPMI-8226 leukemia it was -49.6% (active); in the assay with OVCAR-8 ovarian, -76.6% (active); in the assay on OVCAR-5 ovarian, 28.9%; in the assay with OVCAR-4 ovarian, 12%; with SK-OV-3 ovarian, 48.8%. The growth in the assay with IGROV1 ovarian is -38.9% (active); with OVCAR-3 ovarian, -75% (active); in the assay with HS 578T breast, 38.1%; in the assay on NCI/ADR-RES ovarian it was 0.0363% (active).

`Cc1ccc2nc(Cl)cc(=O)n2c1`: the growth in the assay with SR leukemia is 97.8%; in the assay on RPMI-8226 leukemia it was 96.1%; with OVCAR-8 ovarian, 117%; in the assay on OVCAR-5 ovarian it was 94%; with OVCAR-4 ovarian, 117%; in the assay on SK-OV-3 ovarian it was 102%. The growth is 123% in the assay on IGROV1 ovarian, 135% in the assay with OVCAR-3 ovarian, 93.7% in the assay on HS 578T breast and 117% in the assay with NCI/ADR-RES ovarian.

For `COc1ccc(/C=N\NC(=O)CN2CCN(c3cc4c(cc3F)c(=O)c(C(=O)N/N=C/c3ccc(OC)c(OC)c3)cn4C3CC3)CC2)cc1OC`, the growth in the assay with SR leukemia is 3.52% (active); in the assay with RPMI-8226 leukemia it was 4.84% (active); in the assay on OVCAR-8 ovarian, 13.3%; in the assay with OVCAR-5 ovarian it was 26.4%; in the assay on OVCAR-4 ovarian, -2.98% (active); in the assay on SK-OV-3 ovarian it was 17.1%. Moreover, the growth with IGROV1 ovarian was 4.1% (active); in the assay on OVCAR-3 ovarian, -5.57% (active); with HS 578T breast, -4.8% (active); in the assay with NCI/ADR-RES ovarian, 100%.

In the case of `C=C1C(=O)O[C@H]2[C@H]1CC/C(Cn1cc(CNC(=O)/C=C/c3c[nH]c4ccccc34)nn1)=C\CC[C@@]1(C)O[C@@H]21`, the growth in the assay on SR leukemia is 56.6%; in the assay with RPMI-8226 leukemia it was 13%; in the assay with OVCAR-8 ovarian it was 98.9%; in the assay with OVCAR-5 ovarian, 114%; in the assay on OVCAR-4 ovarian, 100%; in the assay with SK-OV-3 ovarian it was 103%. Besides, the growth in the assay with IGROV1 ovarian was 86.2%; with OVCAR-3 ovarian it was 30.5%; with HS 578T breast, 95.4%; in the assay on NCI/ADR-RES ovarian, 108%.

In the case of `CCOC(=O)NNC(=S)Nc1ccccc1`, the growth was 110% in the assay with SR leukemia; 105% with RPMI-8226 leukemia; 102% in the assay on OVCAR-8 ovarian; 116% in the assay with OVCAR-5 ovarian; 100% in the assay on OVCAR-4 ovarian; 111% in the assay with SK-OV-3 ovarian. The growth in the assay on IGROV1 ovarian is 107%; in the assay on OVCAR-3 ovarian it was 116%; in the assay with HS 578T breast, 103%; in the assay on NCI/ADR-RES ovarian, 106%.

Consider `Clc1ccc2c(NC3CCC(NC4CCCCC4)CC3)ccnc2c1` (stereo not given), for which the growth in the assay with SR leukemia is -3.32% (active); with RPMI-8226 leukemia it was 39.4%; in the assay with OVCAR-8 ovarian it was 52.2%; in the assay with OVCAR-5 ovarian, 84.4%; with OVCAR-4 ovarian it was 50%; in the assay with SK-OV-3 ovarian it was 73.4%. In addition, the growth is 83.4% in the assay on IGROV1 ovarian, 85.3% with OVCAR-3 ovarian, 67.5% in the assay with HS 578T breast and 68% in the assay on NCI/ADR-RES ovarian.

In the case of `C=C(C)[C@@H]1C[C@H](O)Cc2cc(F)ccc2N1`, the growth in the assay on SR leukemia is 83.2%; with RPMI-8226 leukemia, 74.8%; in the assay with OVCAR-8 ovarian, 96.5%; in the assay on OVCAR-5 ovarian, 85.5%; in the assay on OVCAR-4 ovarian, 108%; with SK-OV-3 ovarian, 102%. Further, the growth with IGROV1 ovarian is 108%; in the assay with OVCAR-3 ovarian, 111%; with HS 578T breast, 96.8%; with NCI/ADR-RES ovarian, 93.6%.

Turning to `Cc1cc(N/N=C/c2nc(-c3ccc(Br)cc3)oc2C)c2cc(Cl)ccc2n1`, the growth was 5.46% (active) in the assay with SR leukemia; -9.52% (active) in the assay on RPMI-8226 leukemia; 41.4% in the assay with OVCAR-8 ovarian; 102% in the assay with OVCAR-5 ovarian; -74.2% (active) with OVCAR-4 ovarian; 104% with SK-OV-3 ovarian. For the same compound, the growth in the assay with IGROV1 ovarian is 92.6%; with OVCAR-3 ovarian, 45.2%; with HS 578T breast it was 106%; in the assay with NCI/ADR-RES ovarian, 69.2%.

As to `CCC(C)/C(=C\C#N)NCCCN/C(=C/C#N)C(C)CC` (stereo not given), the growth in the assay with SR leukemia is 90.4%; in the assay with RPMI-8226 leukemia, 88.7%; in the assay with OVCAR-8 ovarian, 100%; in the assay with OVCAR-5 ovarian, 102%; with OVCAR-4 ovarian it was 109%; in the assay on SK-OV-3 ovarian, 105%. For the same compound, the growth in the assay on IGROV1 ovarian was 102%; in the assay with OVCAR-3 ovarian it was 126%; with HS 578T breast, 101%; in the assay on NCI/ADR-RES ovarian, 105%.

In the case of `CC1=C(C#N)C(=O)NC(C)C1` (stereo not given), the growth is 110% with SR leukemia; 105% in the assay with RPMI-8226 leukemia; 102% with OVCAR-8 ovarian; 95.5% with OVCAR-5 ovarian; 110% in the assay with OVCAR-4 ovarian; 103% in the assay with SK-OV-3 ovarian. In addition, the growth with IGROV1 ovarian was 105%; with OVCAR-3 ovarian, 103%; in the assay with HS 578T breast, 97.2%; in the assay on NCI/ADR-RES ovarian it was 102%.

Take `O=C(Nc1ccncc1)C(=O)c1cn(S(=O)(=O)c2ccc(Oc3ccccc3)cc2)c2ccccc12`: the growth in the assay on SR leukemia was 92.9%; with RPMI-8226 leukemia it was 76.4%; with OVCAR-8 ovarian it was 99.3%; in the assay on OVCAR-5 ovarian it was 87.5%; with OVCAR-4 ovarian it was 88.3%; in the assay with SK-OV-3 ovarian, 86.4%. In addition, the growth in the assay with IGROV1 ovarian is 82.7%; in the assay with OVCAR-3 ovarian, 112%; with HS 578T breast, 92%; in the assay on NCI/ADR-RES ovarian it was 92.5%.

In the case of `CC(C)(C)n1cc(-c2ccnc(NCCNS(=O)(=O)c3ccc(C(F)(F)F)cc3)c2)c(-c2cccc(O)c2)n1`, the growth in the assay with SR leukemia was 8.04% (active); in the assay on RPMI-8226 leukemia, 4.88% (active); in the assay on OVCAR-8 ovarian it was 58.5%; in the assay on OVCAR-5 ovarian it was 72.2%; in the assay on OVCAR-4 ovarian, 50.5%; in the assay with SK-OV-3 ovarian it was 86.3%. Moreover, the growth with IGROV1 ovarian was 71.4%; in the assay on OVCAR-3 ovarian, 68.1%; with HS 578T breast, 47.3%; in the assay on NCI/ADR-RES ovarian, 56.7%.

For the compound `O=[N+]([O-])c1ccc(-c2cn(-c3ccccc3)c(-c3ccccc3)n2)cc1`, the growth with SR leukemia is 43.3%; in the assay with RPMI-8226 leukemia, -0.221% (active); in the assay with OVCAR-8 ovarian, 70.6%; in the assay with OVCAR-5 ovarian, 95.4%; in the assay with OVCAR-4 ovarian, 84.2%; in the assay on SK-OV-3 ovarian, 79.1%. Moreover, the growth is 64.2% in the assay on IGROV1 ovarian, 97.4% in the assay with OVCAR-3 ovarian, 97.5% with HS 578T breast and 85.3% in the assay with NCI/ADR-RES ovarian.

Regarding `COc1cc(-c2nc(N=Nc3c(O)[nH]c4ccc(Br)cc34)[nH]c(=O)c2C#N)cc(OC)c1OC`, the growth in the assay with SR leukemia was 88.2%; with RPMI-8226 leukemia it was 98.2%; in the assay with OVCAR-8 ovarian, 93.5%; in the assay on OVCAR-5 ovarian it was 101%; with OVCAR-4 ovarian, 101%; in the assay with SK-OV-3 ovarian, 108%. Besides, the growth is 101% in the assay with IGROV1 ovarian, 102% in the assay with OVCAR-3 ovarian, 93.8% in the assay with HS 578T breast and 102% in the assay on NCI/ADR-RES ovarian.
